High-throughput results: PubChem BioAssay, National Center for Advancing Translational Sciences (NCATS)
NPR1 antag: antagonists of human natriuretic peptide receptor Npr1. P16066. HEK293 hNpr1 GloSensor cGMP, ANP-stimulated luminescence. Potency, µM (doses to about 46.3 µM), hits mostly inhibitors. 76,000 tested, 1.6% active. AID 1347048; calls by dose curve; further: nearly all actives have a fitted effect of over 60% in size
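HEK293 cells stably expressing human Npr1 and cGMP GloSensor pGS-40F, loaded 2 h with 2% GloSensor reagent, given compound 30 min at room temperature. Luminescence read before and 20 min after 0.1 nM hNppA.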
GPT2 inhibitor: blocks human glutamate pyruvate transaminase 2; Recombinant GPT2, coupled pyruvate oxidase/HRP Amplex Red fluorescence; Potency, µM (series often up to 57.7 µM), most hits filed as inhibitors; 100,000 tested, 0.25% active; AID 1671188; further: nearly all actives have a fitted effect of over 60% in size
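Inhibition is scored from Amplex Red fluorescence generated when pyruvate oxidase and HRP act on pyruvate released by GPT2. Reactions contain 10ng/uL enzyme, 250uM a-KG and 2mM L-alanine and run 30 min at room temperature.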
NIH3T3 tox: cytotoxic compounds in NIH 3T3 cells | NIH 3T3 viability, CellTiter-Glo ATP luminescence, 48-72 h | Potency, µM (series often up to 96.7 µM), most hits filed as inhibitors | AID 1345082 | 94,000 tested, 4.3% active; further: nearly all actives have a fitted effect of over 55% in size
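NIH 3T3 cells at 400 cells/well received 23 nL of compound by pintool and were incubated 48 or 72 h at 37 °C. Viability was read as ATP-coupled CellTiter-Glo luminescence.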
HEK cytotox: HEK 293 cell cytotoxicity; HEK 293 viability, ATP luminescence (CellTiter-Glo), 48-72 h; Potency, µM (doses to about 115 µM), hits mostly inhibitors; 94,000 tested, 6.6% active; AID 1345083; further: nearly all actives have a fitted effect of over 60% in size
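Viability of HEK 293 cells, plated at 250 cells/well, was judged by cellular ATP after compound treatment for 48 or 72 hr. Luminescence was imaged 10 min after CellTiter-Glo addition at room temperature.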
Luciferase inh: inhibitors of firefly (Photinus pyralis) luciferase; P08659; purified P. pyralis luciferase, luminescence, biochemical; Potency, µM (top dose mostly 115 µM), usual class: inhibitors; 76,000 tested, 2.5% active; AID 1347043; further: nearly all actives have a fitted effect of over 65% in size
Target sequence (P08659 whole entry, looked up): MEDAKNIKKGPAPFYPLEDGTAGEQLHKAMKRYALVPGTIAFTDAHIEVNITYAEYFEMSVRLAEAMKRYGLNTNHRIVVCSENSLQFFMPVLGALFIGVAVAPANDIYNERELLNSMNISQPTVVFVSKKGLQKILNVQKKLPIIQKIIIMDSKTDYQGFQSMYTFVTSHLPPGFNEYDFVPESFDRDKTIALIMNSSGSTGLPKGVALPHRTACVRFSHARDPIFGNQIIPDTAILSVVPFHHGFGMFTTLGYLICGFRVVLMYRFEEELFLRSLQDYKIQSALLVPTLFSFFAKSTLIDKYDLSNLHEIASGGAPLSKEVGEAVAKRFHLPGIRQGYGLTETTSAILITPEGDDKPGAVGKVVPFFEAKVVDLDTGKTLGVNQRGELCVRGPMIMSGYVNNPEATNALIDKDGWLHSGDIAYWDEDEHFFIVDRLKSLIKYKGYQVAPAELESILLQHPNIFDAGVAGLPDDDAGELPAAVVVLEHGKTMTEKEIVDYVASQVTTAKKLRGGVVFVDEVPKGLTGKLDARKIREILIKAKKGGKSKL
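Cell-free enzyme assay, 10nM P. pyralis luciferase, luciferin and ATP each at 10uM. Inhibition profiled over a 6-point titration, read as luminescence.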
Numbers stand for hits; n = inactive; u = inconclusive; x = no result shown; ! = not confirmed by another sample; [ ] = remark or other dose. Hits are enriched below; roughly 10% of the tested compounds scored in any of these assays. Unless noted, the call rests on the fitted dose curve; in most records, active means well fitted curve in the direction sought with a large enough effect; inconclusive means small, poorly fitted or top-dose-only effect, or another doubt; inactive means no such curve, though single readings can be large; an effect the other way counts as inactive or inconclusive.

SMILES	NPR1 antag	GPT2 inhibitor	NIH3T3 tox	HEK cytotox	Luciferase inh
O=[S+]([O-])(c1ccccc1)N1CCN(Cc2ccccc2-c2ccccc2F)CC1	x	n	u	22µM	x
Cc1ccc(-c2ccccc2CN2CCN(C(=O)C3CCCC3)CC2)cc1Cl	x	n	u	u	x
O=C(NCCc1noc(-c2ccncc2)n1)c1n[nH]c2c1CCCCCC2	n	n	n	u	u
COc1ccc(C2Cn3nnc(-c4nc(-c5ccccc5F)no4)c3CO2)cc1 (stereo not drawn)	u	n	n	n	n
CCN1CCC2(CCC1=O)CN(Cc1ccc(C)c3ccccc13)CCN2C (stereo not drawn)	n	n[11.5 µM]	n	79.4µM	n
Cc1nc(C(=O)N2CCOc3c(O)cc(-c4cccc(Cl)c4)cc3C2)cs1	u	n	u	18µM	n
Cc1ccc([S+](=O)([O-])N2CCC(C(=O)N3CCC(N4CCCC4=O)CC3)CC2)cc1	x	n	n	n	x
N#Cc1cccc(C(=O)N2CCC3(CCC3N3CCOCC3)CC2)c1 (stereo not drawn)	x	u	n	n	x
Cc1ncsc1CN1CC(Oc2cccc(C(=O)NCC3CC3)c2)C1	n	n	n	u	n
COc1ccccc1CNC(=O)C[C@@H]1CCNC[C@@H]1Cc1cc(CSc2ccccc2)on1	n	n	79µM	u	n
Cc1csc(NC(=O)c2nc(C(O)c3ccccc3)oc2C)n1 (stereo not drawn)	u	n	79µM	u	n
O=[S+]1([O-])NC2(CCN(Cc3ccccc3C(F)(F)F)C2)CNc2ccccc21 (stereo not drawn)	n	u	u	40µM	n
CC(Oc1ccccc1)C(=O)N1CCCN(c2cc(-c3ccc(Cl)cc3)[nH]n2)CC1 (stereo not drawn)	u	n	u	39.8µM	n
Cn1nc(C2CC2)n(C2CCN(Cc3cn[nH]c3-c3ccccc3)CC2)c1=O	x	u	n	n	x
O=C(Nc1cc(-c2ccncc2)nn1-c1ccccc1)c1ccc(Cl)cc1	x	n	u	79µM	x
O=C(C1CCC1)N1CCCC(n2cc(-c3nc(-c4ccccc4)no3)nn2)C1 (stereo not drawn)	u	n	u	u	40µM
CCC(=O)N1CCN(c2nc3c(s2)CC(C(=O)Nc2ccc4c(c2)OCO4)CC3)CC1 (stereo not drawn)	n	n	u	14.1µM	n
Cc1cccc(OCC(=O)N2CCC(Cc3nc(-c4cnccn4)no3)CC2)c1	n	n	u	n	n
O=C1OC[C@@H]2CCNCc3ccccc3N12	n	n	n	n	n
Cc1c(-c2ccccc2F)[nH]c2ccc(CNC(=O)C3CCNC3)cc12 (stereo not drawn)	n	n	u	u	20µM
O=C(c1nc2sccn2c1-c1ccc(C(F)(F)F)cc1)N1CCOCC1	x	n	n	n	x
CN1CC(=O)N(C2CCCC2)Cc2c(NCc3ccc4c(c3)OCO4)ncnc21	x	n	n	u	x
c1ccc(Oc2cc3c(cn2)NCCN(Cc2cnc[nH]2)C3)cc1	n	n	n	u	n
CCc1ccc([S+](=O)([O-])c2nnn3c2nc(NCCCOC)c2ccccc23)cc1	x	n	u	n	x
CCCC(C)C(=O)N1CCn2nc(C(=O)Nc3ccccc3)cc2C1 (stereo not drawn)	n	n[11.5 µM]	n	35µM	n
SMILES	NPR1 antag	GPT2 inhibitor	NIH3T3 tox	HEK cytotox	Luciferase inh
CCc1nc2c(c(-c3ccc(O)cc3)n1)CCN(Cc1ccc(C(F)(F)F)cc1)CC2	u	u	u	45µM	n
CCn1ncc(N2CCCC(CC(=O)N3CCN(c4cccc(Cl)c4)CC3)C2)cc1=O (stereo not drawn)	u	n	u	35µM	n
O=C1c2cnc(-c3cccc(CO)c3)nc2OCCN1Cc1ccccc1	n	n	u	u	17.8µM
CCC(=O)N1CCc2c(C(=O)Nc3ccc(OC)cc3OC)cccc21	n	n	n	n	n
Cc1cccc(N2Cc3c(ncnc3N3CCN(c4ncccn4)CC3)N(C)CC2=O)c1	x	n	n	n	x
Nc1nc(C2CC(O)C2)cc(N2CCc3sccc3C2)n1 (stereo not drawn)	n	u	u	u	n
O=C(c1ccc(Cl)nc1)N1CCCN(c2ccc3nnc(-c4ccccc4)n3n2)CC1	x	x	n	n	x
O=C(O)C1CCc2nnc(C3CCN(C(=O)c4ccc(F)cc4)C3)n21 (stereo not drawn)	x	n	n	n	x
O=C(NCc1ccc(Cl)cc1)c1ccc2nc(-c3ccnc(Cl)c3)oc2c1	x	n	u	n	x
COc1cccc(CC(=O)N2CC(Oc3ccc(-c4nc(-c5ccccc5)no4)cc3)C2)c1	3.5µM	n	u	13µM	8.9µM
CNC(=O)CCn1ncc2cc(OC3CCc4cccc(-c5cccc(CO)c5)c43)ccc21 (stereo not drawn)	n	n	u	79.4µM	u
Cc1ccc(Nc2ccnc(N3CCCC(C(=O)NCCc4ccc(F)cc4)C3)n2)cc1 (stereo not drawn)	x	n	32µM	32µM	x
CC1(c2ccccc2)N(Cc2cccnc2)C(=O)OC12CCN(C(=O)c1ccccc1)CC2 (stereo not drawn)	n	n	u	n	n
Oc1ccccc1CN1CCNc2cnc(OCc3cccnc3)cc2C1	u	n	n	100µM	n
COc1ccc(CN2CCNc3cnc(Oc4ccccc4)cc3C2)cc1O	n	n	u	63µM	n
COC(=O)[C@H](Cc1ccccc1)NC1CCN(c2cccc(NC(=O)CC3CCCC3)c2)CC1	u	n	u	40µM	n
Cc1cc(CNC(=O)C(C)Cn2nc(C)nc2C)c2[nH]c(-c3ccccc3)c(C)c2c1 (stereo not drawn)	n	n	u	u	20µM
CC(C)Oc1ccccc1CN1C[C@@H](CO)[C@H](c2ccncc2)C1	n	n	u	39.8µM	n
O=C(CCC[C@H]1NC[C@@H]2CC1CN(Cc1ccccc1)C2)NCCCc1ccccc1	n	n	u	u	n
Cc1nc(CCC(=O)NCc2ccc3[nH]c(-c4ccccc4F)c(C)c3c2)n[nH]1	n	n	u	u	16µM
COCCN(Cc1nccs1)C(=O)c1cnc(-c2ccccn2)[nH]c1=O	n	n	u	39.8µM	n
COc1ccc2c(c1)CN(Cc1ccccc1)C(=O)CCN2C(C)=O	x	x	u	n	x
CCOc1cccc(CN2CCCC3(Cc4ccccc4CNC3=O)C2)c1 (stereo not drawn)	x	n	n	n	x
CCN(C(=O)CCC(=O)N1CCC(c2nc(C(=O)N3CCCC3)c(C)o2)CC1)c1ccccc1	x	n	u	u	x
Cn1ncc2c(C(=O)NCCc3ccc(Cl)cc3)cc(C(C)(C)C)nc21	x	n	u	40µM!	x
CCOC(=O)C1CCN(C(=O)c2ccc3nnc(-c4cccnc4)n3c2)CC1	x	n	n	n	x
OC(c1ccc2c(c1)CCO2)c1nc(Nc2cccc(C(F)(F)F)c2)n[nH]1 (stereo not drawn)	n	u	u	71µM	n
